Several values for one entry are separate records, joined by “and”; a condition that tells them apart may be missing. Equal values may be shown once. Results filed as inconclusive are left out. A call without a number means that no potency is given here. Some compounds were tested as several samples or in several runs, with calls that do not always agree. Activity calls are given as the source filed them. Unless noted, the call rests on the fitted dose curve; in most records, active means well fitted curve in the direction sought with a large enough effect in the repeat runs; inconclusive means weak or mixed curves; inactive means no such curve, though single readings can be large; an effect the other way counts as inactive or inconclusive.
Assays:
[1] = biological target: Acetylcholinesterase (Homo sapiens) (UniProt P22303); assay: Acetylcholinesterase (AChE) small molecule antagonists: colormetric cell-based qHTS assay (AID 1347395; calls by dose curve; further: nearly all actives have a fitted effect of over 30% in size; further: potency means the concentration at half of the fitted maximal effect)
Chain of Acetylcholinesterase (Homo sapiens) (P22303 whole entry, looked up): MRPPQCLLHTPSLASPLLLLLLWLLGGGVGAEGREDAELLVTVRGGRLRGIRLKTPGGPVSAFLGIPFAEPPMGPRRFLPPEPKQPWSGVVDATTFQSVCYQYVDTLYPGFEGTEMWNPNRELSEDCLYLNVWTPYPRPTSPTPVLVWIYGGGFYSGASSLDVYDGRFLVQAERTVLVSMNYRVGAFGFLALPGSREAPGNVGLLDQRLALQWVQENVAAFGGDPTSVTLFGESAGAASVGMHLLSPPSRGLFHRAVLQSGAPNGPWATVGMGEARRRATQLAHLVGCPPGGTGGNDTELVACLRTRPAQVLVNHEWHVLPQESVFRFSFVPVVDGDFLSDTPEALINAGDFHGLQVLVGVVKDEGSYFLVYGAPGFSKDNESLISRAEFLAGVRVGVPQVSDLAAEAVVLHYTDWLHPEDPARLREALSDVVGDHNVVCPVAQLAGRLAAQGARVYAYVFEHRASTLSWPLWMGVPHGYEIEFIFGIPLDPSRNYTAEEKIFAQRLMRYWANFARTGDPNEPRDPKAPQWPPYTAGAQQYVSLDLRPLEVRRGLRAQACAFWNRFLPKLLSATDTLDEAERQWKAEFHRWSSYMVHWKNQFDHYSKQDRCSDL
Outline: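 AChE inhibition read colorimetrically via DTNB–thiocholine in SH-SY5Y cells. Compound 30 min, substrate 90 min, both 37 C.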

[2] = biological target: Acetylcholinesterase (Homo sapiens) (UniProt P22303); assay: Acetylcholinesterase (AChE) small molecule antagonists: enzyme-based qHTS assay (AID 1347397; calls by dose curve; further: nearly all actives have a fitted effect of over 55% in size); settings: Potency: AChE enzyme activity inhibition
Outline: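 Colorimetric DTNB readout of acetylthiocholine hydrolysis, 10 min at room temperature, after 30 min room-temperature exposure of 50 mU/mL recombinant human enzyme to compound; DMSO vehicle control.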

[3] = biological target: Acetylcholinesterase (Homo sapiens) (UniProt P22303); assay: Acetylcholinesterase (AChE) small molecule antagonists: fluorescence cell-based qHTS assay (AID 1347398; calls by dose curve; further: nearly all actives have a fitted effect of over 50% in size; further: potency means the concentration at half of the fitted maximal effect); settings: Potency: AChE activity
Outline: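 Cellular AChE activity read as thiocholine from acetylthiocholine hydrolysis, detected by Thiolite Green fluorescence at 490/520 nm after 40 min at room temperature. Compounds were pre-incubated 30 min at 37 C on adherent SH-SY5Y cells.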

[4] = biological target: Acetylcholinesterase (Homo sapiens) (UniProt P22303); assay: Acetylcholinesterase (AChE) small molecule antagonists: enzyme-based qHTS assay with human liver microsomes (AID 1347399; calls by dose curve; further: nearly all actives have a fitted effect of over 60% in size; further: potency means the concentration at half of the fitted maximal effect); settings: Potency: qHTS inhibition
Outline: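 Recombinant human AChE (50 mU/mL in the enzyme mix) and human liver microsomes (0.25 mg/mL final) were preincubated with compound and NADPH (0.25 mg/mL final) for 30 min at 37 C. Acetylthiocholine/DTNB was then added; thiocholine was read colorimetrically after 10 min at room temperature.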

[5] = biological target: Cytochrome P450 2D6 (Homo sapiens) (UniProt P10635); assay: Cytochrome P450 Family 2 Subfamily D Member 6 (CYP2D6) small molecule antagonists: luciferase reporter qHTS assay (AID 1671196); further: nearly all actives have a fitted effect of over 50% in size; further: potency means the concentration at half of the fitted maximal effect
Chain of Cytochrome P450 2D6 (Homo sapiens) (P10635 whole entry, looked up): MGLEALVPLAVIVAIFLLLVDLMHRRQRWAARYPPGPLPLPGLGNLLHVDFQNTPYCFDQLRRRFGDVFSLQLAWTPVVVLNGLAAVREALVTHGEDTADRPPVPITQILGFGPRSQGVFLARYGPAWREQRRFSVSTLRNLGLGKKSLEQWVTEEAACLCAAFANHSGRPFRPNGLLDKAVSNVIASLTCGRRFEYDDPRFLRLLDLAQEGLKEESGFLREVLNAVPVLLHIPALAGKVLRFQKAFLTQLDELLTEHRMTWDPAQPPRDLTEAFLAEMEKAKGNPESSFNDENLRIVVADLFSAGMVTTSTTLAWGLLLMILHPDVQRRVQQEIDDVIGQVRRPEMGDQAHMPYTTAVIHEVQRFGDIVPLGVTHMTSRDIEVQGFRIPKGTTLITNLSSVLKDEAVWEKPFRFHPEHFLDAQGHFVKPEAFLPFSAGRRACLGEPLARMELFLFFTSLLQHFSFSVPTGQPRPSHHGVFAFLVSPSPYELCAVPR
Outline: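 Enzyme and proluciferin substrate were first combined with test chemical for 10 min at room temperature. Adding NADPH regeneration solution started a 1 h reaction, stopped with luciferin detection reagent and read by luminescence 20 min later.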

[6] = biological target: Cytochrome P450 2C19 (Homo sapiens) (UniProt P33261); assay: Cytochrome P450 Family 2 Subfamily C Member 19 (CYP2C19) small molecule antagonists: luciferase reporter qHTS assay (AID 1671197); further: nearly all actives have a fitted effect of over 65% in size; further: potency means the concentration at half of the fitted maximal effect
Chain of Cytochrome P450 2C19 (Homo sapiens) (P33261 whole entry, looked up): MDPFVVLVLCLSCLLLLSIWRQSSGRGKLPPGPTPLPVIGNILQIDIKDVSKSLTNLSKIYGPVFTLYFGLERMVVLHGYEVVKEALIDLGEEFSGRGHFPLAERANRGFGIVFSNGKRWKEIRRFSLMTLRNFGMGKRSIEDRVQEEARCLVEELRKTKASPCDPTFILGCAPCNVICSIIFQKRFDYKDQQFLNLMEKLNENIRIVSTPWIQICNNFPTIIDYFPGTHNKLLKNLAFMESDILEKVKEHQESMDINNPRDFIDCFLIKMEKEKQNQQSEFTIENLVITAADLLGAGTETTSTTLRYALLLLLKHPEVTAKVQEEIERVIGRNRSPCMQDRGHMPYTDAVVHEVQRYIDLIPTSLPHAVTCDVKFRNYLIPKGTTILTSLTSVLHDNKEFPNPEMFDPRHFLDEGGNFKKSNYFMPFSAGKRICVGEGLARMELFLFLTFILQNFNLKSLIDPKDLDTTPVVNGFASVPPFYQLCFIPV
Outline: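 Luminescent readout of CYP2C19 activity: luciferin product detected 20 min after adding detection reagent. Before that, compound and enzyme-substrate mix preincubated 10 min at room temperature; NADPH-regenerating system started a 1 h, 37C reaction. Ketoconazole as positive control.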

[7] = biological target: Cytochrome P450 1A2 (Homo sapiens) (UniProt P05177); assay: Cytochrome P450 Family 1 Subfamily A Member 2 (CYP1A2) small molecule antagonists: luciferase reporter qHTS assay (AID 1671199); further: nearly all actives have a fitted effect of over 50% in size; further: potency means the concentration at half of the fitted maximal effect
Chain of Cytochrome P450 1A2 (Homo sapiens) (P05177 whole entry, looked up): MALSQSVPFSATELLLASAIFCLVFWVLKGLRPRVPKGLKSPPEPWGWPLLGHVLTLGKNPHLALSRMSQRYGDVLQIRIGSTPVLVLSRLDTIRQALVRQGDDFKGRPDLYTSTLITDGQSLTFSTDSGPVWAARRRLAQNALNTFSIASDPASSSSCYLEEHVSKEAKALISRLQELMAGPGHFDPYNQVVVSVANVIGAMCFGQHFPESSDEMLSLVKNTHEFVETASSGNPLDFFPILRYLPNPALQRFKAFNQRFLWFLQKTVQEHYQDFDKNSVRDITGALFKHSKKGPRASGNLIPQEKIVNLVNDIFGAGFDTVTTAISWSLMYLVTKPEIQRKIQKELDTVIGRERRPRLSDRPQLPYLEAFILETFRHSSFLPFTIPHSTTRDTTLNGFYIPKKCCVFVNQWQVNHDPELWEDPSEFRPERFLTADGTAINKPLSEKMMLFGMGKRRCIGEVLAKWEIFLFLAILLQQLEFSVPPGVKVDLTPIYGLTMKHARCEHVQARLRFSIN
Outline: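 Compounds were incubated with CYP1A2 and a luminogenic proluciferin substrate for 10 min at room temperature before the reaction was started with NADPH regeneration solution. After 1 h, detection reagent was added and light output, proportional to CYP activity, was recorded.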

[8] = biological target: Voltage-gated inwardly rectifying potassium channel KCNH2 (Homo sapiens) (UniProt Q12809); assay: Human Ether-a-go-go-Related Gene (hERG) channel small molecule antagonists: fluorescence cell-based qHTS assay (AID 1671200);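 further: hERG-expressing U2OS cells given a thallium stimulus after FluxOR II dye loading; series mostly up to about 77 µM; nearly all actives have a fitted effect of over 50% in size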
Chain of Voltage-gated inwardly rectifying potassium channel KCNH2 (Homo sapiens) (Q12809 whole entry, looked up): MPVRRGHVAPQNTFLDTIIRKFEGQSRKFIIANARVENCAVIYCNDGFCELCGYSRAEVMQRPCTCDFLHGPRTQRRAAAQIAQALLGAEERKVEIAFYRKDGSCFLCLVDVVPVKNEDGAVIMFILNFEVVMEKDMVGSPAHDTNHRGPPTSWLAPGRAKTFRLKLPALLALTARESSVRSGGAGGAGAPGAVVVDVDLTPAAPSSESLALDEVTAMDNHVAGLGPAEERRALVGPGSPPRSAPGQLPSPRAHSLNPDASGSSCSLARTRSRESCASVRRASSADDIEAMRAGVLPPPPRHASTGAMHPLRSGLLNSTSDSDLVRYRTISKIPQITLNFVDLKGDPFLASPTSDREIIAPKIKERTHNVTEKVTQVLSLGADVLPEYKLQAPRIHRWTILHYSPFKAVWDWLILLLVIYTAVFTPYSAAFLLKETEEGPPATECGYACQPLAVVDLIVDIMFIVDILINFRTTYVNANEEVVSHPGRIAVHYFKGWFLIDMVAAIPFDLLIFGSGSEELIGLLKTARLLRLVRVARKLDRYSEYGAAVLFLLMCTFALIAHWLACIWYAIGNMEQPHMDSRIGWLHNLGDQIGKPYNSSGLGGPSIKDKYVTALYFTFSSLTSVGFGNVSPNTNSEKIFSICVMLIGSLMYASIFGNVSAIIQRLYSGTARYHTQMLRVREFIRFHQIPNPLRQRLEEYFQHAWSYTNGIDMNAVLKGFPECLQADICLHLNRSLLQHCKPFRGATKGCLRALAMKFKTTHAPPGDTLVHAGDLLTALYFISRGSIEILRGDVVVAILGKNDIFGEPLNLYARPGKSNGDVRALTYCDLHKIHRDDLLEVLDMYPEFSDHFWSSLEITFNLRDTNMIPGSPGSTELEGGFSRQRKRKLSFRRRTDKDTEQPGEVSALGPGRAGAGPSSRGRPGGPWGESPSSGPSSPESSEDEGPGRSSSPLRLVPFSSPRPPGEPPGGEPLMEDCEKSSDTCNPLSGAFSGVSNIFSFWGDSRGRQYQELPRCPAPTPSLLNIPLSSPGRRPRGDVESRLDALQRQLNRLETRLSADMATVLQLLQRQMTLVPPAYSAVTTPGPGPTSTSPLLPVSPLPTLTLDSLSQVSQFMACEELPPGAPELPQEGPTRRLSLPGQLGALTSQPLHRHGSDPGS
Outline: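 Kinetic two-minute fluorescence traces, sampled at 1 s, were collected following thallium stimulus of U2OS cells (1000 per well) that had been cultured overnight at 37 C and loaded with FluxOR II.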

[9] = biological target: Cytochrome P450 2C9 (Homo sapiens) (UniProt P11712); assay: Cytochrome P450 Family 2 Subfamily C Member 9 (CYP2C9) small molecule antagonists: luciferase reporter qHTS assay (AID 1671198); further: nearly all actives have a fitted effect of over 50% in size; further: potency means the concentration at half of the fitted maximal effect
Chain of Cytochrome P450 2C9 (Homo sapiens) (P11712 whole entry, looked up): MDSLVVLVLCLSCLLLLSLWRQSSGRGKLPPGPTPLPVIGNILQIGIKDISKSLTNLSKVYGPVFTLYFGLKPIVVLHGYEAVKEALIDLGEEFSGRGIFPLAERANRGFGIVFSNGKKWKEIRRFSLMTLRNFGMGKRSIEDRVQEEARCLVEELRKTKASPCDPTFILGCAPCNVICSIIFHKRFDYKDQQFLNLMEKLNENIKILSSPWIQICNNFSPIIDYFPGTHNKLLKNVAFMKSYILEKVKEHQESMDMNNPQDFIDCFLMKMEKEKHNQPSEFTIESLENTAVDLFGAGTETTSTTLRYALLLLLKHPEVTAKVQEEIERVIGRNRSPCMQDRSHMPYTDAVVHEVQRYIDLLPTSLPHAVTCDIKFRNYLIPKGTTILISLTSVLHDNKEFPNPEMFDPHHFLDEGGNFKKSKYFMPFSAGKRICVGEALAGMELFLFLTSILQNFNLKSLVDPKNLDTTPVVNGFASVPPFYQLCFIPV
Outline: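 Enzyme-substrate mix preincubated with compound 10 min at room temperature; reaction started with NADPH regeneration solution, 1 h 37C. Luminescent luciferin product read after 20 min detection reagent.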

[10] = biological target: Cytochrome P450 3A4 (Homo sapiens) (UniProt P08684); assay: Cytochrome P450 Family 3 Subfamily A Member 4 (CYP3A4) small molecule antagonists: luciferase reporter qHTS assay (AID 1671201); further: nearly all actives have a fitted effect of over 50% in size; further: potency means the concentration at half of the fitted maximal effect
Chain of Cytochrome P450 3A4 (Homo sapiens) (P08684 whole entry, looked up): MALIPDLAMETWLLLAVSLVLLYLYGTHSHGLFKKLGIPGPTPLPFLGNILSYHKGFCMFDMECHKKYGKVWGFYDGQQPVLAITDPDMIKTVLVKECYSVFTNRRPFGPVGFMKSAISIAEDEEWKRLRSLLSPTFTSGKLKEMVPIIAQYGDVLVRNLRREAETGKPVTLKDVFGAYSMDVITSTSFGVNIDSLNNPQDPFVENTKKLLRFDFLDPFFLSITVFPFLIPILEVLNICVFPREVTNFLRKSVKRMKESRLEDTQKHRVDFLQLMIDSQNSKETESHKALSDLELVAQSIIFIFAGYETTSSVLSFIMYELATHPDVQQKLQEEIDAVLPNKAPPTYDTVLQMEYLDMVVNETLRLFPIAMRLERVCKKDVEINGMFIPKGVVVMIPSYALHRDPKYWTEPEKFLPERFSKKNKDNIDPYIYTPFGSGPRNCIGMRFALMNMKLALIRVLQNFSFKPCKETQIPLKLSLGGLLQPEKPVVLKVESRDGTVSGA
Outline: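 Proluciferin-to-luciferin conversion by CYP3A4, NADPH-regenerated, 1 h RT; luminescence read as RLU. Ketoconazole as control.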

SMILES | Potency [1] | Potency [2] | Potency [3] | Potency [4] | Potency [5] | Potency [6] | Potency [7] | Potency [8] | Potency [9] | Potency [10]
CC12CC1(C)C(=O)N(c1cc(Cl)cc(Cl)c1)C2=O (stereo unspecified) | inactive | inactive | inactive | inactive | inactive | 22.4 µM (active) | 9.99 µM (active) and 14.2 µM (active) | inactive |  | 
Cc1cc(Cl)ccc1OC(C)C(=O)O (stereo unspecified) | inactive |  | inactive | inactive | inactive | 78.3 µM (active) and inactive | inactive | inactive | 44.1 µM (active) and inactive | inactive
Nc1cccc(Cl)c1 | inactive |  | inactive | inactive | inactive | 40.4 µM (active) and inactive | 40.4 µM (active) and inactive | inactive | 71.8 µM (active) and inactive | 
Nc1ccc([As](=O)(O)O)cc1 | inactive |  | inactive | inactive | inactive | inactive | inactive | inactive | inactive | 
Cc1cccc(C)c1N | inactive |  | inactive | inactive | 11.1 µM (active) and inactive | inactive | inactive | inactive | inactive | 
CC(C)CCCCCCOC(=O)c1ccccc1C(=O)OCCCCCCC(C)C | inactive | inactive | inactive | inactive | inactive | 71 µM (active) | 63.2 µM (active) | inactive |  | 
O=C(O)Cc1ccccc1 | inactive |  | inactive | inactive | 40 µM (active) and 12.3 µM (active) | inactive | 63.4 µM (active) and inactive | inactive | inactive | 
COP(=S)(OC)SCN1C(=O)c2ccccc2C1=O | 71.5 µM (active) and 39.9 µM (active) |  | inactive | inactive | 35.8 µM (active) and 35.6 µM (active) and 15.5 µM (active) | 715 nM (active) and 710 nM (active) and 436 nM (active) | 10.1 µM (active) and 10 µM (active) and 6.92 µM (active) | inactive | 4.02 µM (active) and 2.52 µM (active) and 1.74 µM (active) | 
CN(C)C(=O)Cl | inactive |  | inactive | inactive | inactive | inactive | inactive | inactive | inactive | 
CCOC(=O)CC(SP(=O)(OC)OC)C(=O)OCC (stereo unspecified) | 3.02 µM (active) and 3.56 µM (active) |  | 954 nM (active) and 1.42 µM (active) | 60.2 µM (active) and 56.4 µM (active) | inactive | 53.6 µM (active) | 75.8 µM (active) and 71 µM (active) | inactive | 67.5 µM (active) and 71 µM (active) | 
CC[N+](=O)[O-] | inactive |  | inactive | inactive | inactive | 72.5 µM (active) and inactive | inactive | inactive | inactive | 
COS(=O)(=O)OC | inactive |  | inactive | inactive | inactive | inactive | inactive | inactive | inactive | 
C[C@H]1C(=O)O[C@@H]2CCN3CC=C(COC(=O)[C@](C)(O)[C@]1(C)O)[C@H]23 | inactive |  | inactive | inactive | inactive and 30.9 µM (active) | inactive | inactive | inactive | inactive | inactive
Cc1cccc(C)c1NC(=O)CN1CCCC1=O | inactive |  | inactive | inactive | inactive | inactive | inactive | inactive | inactive | 
Nc1nc(N)nc(NC2CC2)n1 | inactive |  | inactive | inactive | inactive | inactive | inactive | inactive | inactive | 
Sc1ccccc1 | inactive | inactive | inactive | inactive | inactive | 18.1 µM (active) and 40.1 µM (active) |  | inactive | 32.2 µM (active) and 31.9 µM (active) and 56.4 µM (active) | inactive
CNC(=O)Oc1cccc2ccccc12 | 2.22 µM (active) and inactive |  | 3.56 µM (active) | inactive and 89.4 µM (active) | 39.6 µM (active) and inactive | 35.3 µM (active) and 63.3 µM (active) and 17.4 µM (active) | 3.14 µM (active) and 8.94 µM (active) | inactive | 28 µM (active) and inactive | 
CC(C)c1cccc(C(C)C)c1O | inactive | inactive | inactive | inactive |  |  |  | inactive |  | 
CCOc1ccc(N)cc1 | inactive | inactive | inactive | inactive | 31.8 µM (active) and 39.9 µM (active) | 40 µM (active) and inactive | 35.7 µM (active) | inactive |  | inactive
CNC(=O)O/N=C/C(C)(C)S(C)=O (stereo unspecified) | 322 nM (active) and 354 nM (active) |  | 57.2 nM (active) and 35.4 nM (active) | 2.87 µM (active) and 2.51 µM (active) | inactive | inactive | inactive | inactive | inactive | 
Cl[C@H]1OCCO[C@@H]1Cl | inactive | inactive | inactive | inactive | 19.6 µM (active) |  | inactive | inactive | inactive | inactive
O=C(O)COc1ccccc1 | inactive |  | inactive | inactive | inactive | inactive | inactive | inactive | inactive | 
Cc1cccc(N)c1C | inactive | inactive | inactive | inactive | 71 µM (active) | inactive and 31.7 µM (active) | 36.9 µM (active) and 20 µM (active) | inactive |  | 

SMILES | Potency [1] | Potency [2] | Potency [3] | Potency [4] | Potency [5] | Potency [6] | Potency [7] | Potency [8] | Potency [9] | Potency [10]
COC(C)(C)CCCC(C)C/C=C/C(C)=C/C(=O)OC(C)C (stereo unspecified) | inactive |  | inactive | inactive | inactive | 24.5 µM (active) | inactive | inactive | 62.2 µM (active) and 17.4 µM (active) | 
CC(C)(C)C(=O)CCl | inactive |  | inactive | inactive | inactive | inactive | inactive | inactive | inactive | 
CN1C(=O)CCS(=O)(=O)C1c1ccc(Cl)cc1 (stereo unspecified) | inactive |  | inactive | inactive | inactive | 28.3 µM (active) |  | inactive | inactive | 
C=CC#N | inactive |  | inactive | inactive | inactive | inactive | inactive | inactive | inactive | inactive
Cc1ccccc1N |  |  |  |  | inactive and 40.7 µM (active) |  | inactive and 36.3 µM (active) and 31.7 µM (active) | inactive | 40.7 µM (active) and 79.6 µM (active) and 35.6 µM (active) | 
ClC(Cl)c1ccccc1 | inactive |  | inactive | inactive |  | 40.6 µM (active) and inactive | inactive | inactive | inactive | inactive
O=P1(NCCCl)OCCCN1CCCl (stereo unspecified) |  |  |  |  |  |  |  | inactive |  | 
Oc1ccc(Cl)cc1 |  |  |  |  |  |  |  | inactive |  | 
CCCCCCCCCCCCCCCCCC(=O)O |  |  |  |  | 35.3 µM (active) and inactive | 281 nM (active) and inactive | 2.5 µM (active) and inactive | inactive | 1.12 µM (active) and inactive | inactive
COc1nc(NC(C)C)nc(NC(C)C)n1 | inactive |  | inactive | inactive | inactive |  | 31.8 µM (active) and 28.3 µM (active) | inactive | inactive | inactive
Nc1ncc([N+](=O)[O-])s1 | inactive |  | inactive | inactive | inactive | 71.6 µM (active) and 50.2 µM (active) |  | inactive | 63.3 µM (active) | 
O=C(O)c1cc(Oc2ccc(C(F)(F)F)cc2Cl)ccc1[N+](=O)[O-] | inactive |  | inactive | inactive | inactive | inactive and 71 µM (active) | inactive | inactive | 21.9 µM (active) and 35.6 µM (active) and 31.9 µM (active) | inactive
Cc1ccc(O)c(C)c1 | inactive |  | inactive | inactive | inactive | inactive | 70 µM (active) and 29.5 µM (active) | inactive |  | 
O=C(O)C(Br)Br | inactive |  | inactive | inactive | inactive | inactive | inactive | inactive | inactive | inactive
O=C(O)CCCc1ccc(N(CCCl)CCCl)cc1 | inactive |  | inactive | inactive | inactive | inactive | inactive | inactive | inactive | inactive
CNC(=O)O/N=C/C(C)(C)S(C)(=O)=O |  |  |  |  | inactive | inactive | inactive | inactive | inactive | 
NNc1ccccc1 |  |  |  |  |  |  |  | inactive | 39.5 µM (active) and 39.8 µM (active) and 50.2 µM (active) | 
C=CC(=O)OCC(CC)CCCC (stereo unspecified) |  |  |  |  |  |  |  | inactive |  | 
Cc1ccc(N=C=O)cc1N=C=O | inactive |  | inactive | inactive | 40.9 µM (active) and 11.2 µM (active) and inactive | 36.5 µM (active) and 10 µM (active) and inactive | 36.5 µM (active) and 35.5 µM (active) | inactive | 36.5 µM (active) and 25.1 µM (active) and 79.6 µM (active) | 5.78 µM (active) and 2.82 µM (active) and inactive
O=S(=O)(O)OOS(=O)(=O)O | inactive |  | inactive | inactive | inactive | inactive | 31.6 µM (active) and inactive | inactive | inactive | inactive
C=CCN=C=S | inactive |  | inactive | inactive | inactive | 40.8 µM (active) and inactive | inactive | inactive | inactive | inactive
COc1cc(-c2ccc(N)c(OC)c2)ccc1N |  |  |  |  | 40.1 µM (active) and 39.5 µM (active) and 34 µM (active) |  | 1.79 µM (active) [middle of 4 runs] | inactive | 12.7 µM (active) [middle of 4 runs] | 

From PubChem BioAssay (Tox21)
